Laboratory results from PubChem BioAssay.
“And” between values parts separate entries of the source, which are not always exact repeats. Identical values can stand only once. The source made the active and inactive calls.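 Rule for the calls, unless noted: active = mean z-score across replicates of 1.96 or higher in either the MELAS or the Rieske mutant cell line; inactive = the rest.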

What was measured:
[1] = sensitizers of A549 cells to miR-34 induction, primary screen, imaging, A549 dox-inducible miR-34, nuclei and caspase counts (AID 1347080;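 active = compounds whose cell count with miR-34 switched on is under 0.7 times the count with it off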); settings: A549 miR-34 inducible, Hoechst nuclei count, 48 h
[2] = survival rescue of mitochondrial mutant cells in low glucose, primary screen, MELAS cybrids, Rieske KO mouse fibroblasts, CellTiter-Glo (AID 1508586);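 note: z relative to plate mean and SD of compound and empty wells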
[3] = biological target: NAD(+) hydrolase SARM1 (Homo sapiens) (UniProt Q6SZW1); experiment: SARM1 TIR NADase inhibitors, cell lysate, NAD-Glo luminescence (AID 1508614;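 active = compound whose remaining NAD level is above about 45 nM, limit read from the data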;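 note: higher remaining NAD means stronger inhibition of SARM1 NADase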); settings: SAM-TIR HEK293T lysate NADase, at 1 µM, stronger effect = higher value
Sequence of NAD(+) hydrolase SARM1 (Homo sapiens) (Q6SZW1 whole entry, looked up): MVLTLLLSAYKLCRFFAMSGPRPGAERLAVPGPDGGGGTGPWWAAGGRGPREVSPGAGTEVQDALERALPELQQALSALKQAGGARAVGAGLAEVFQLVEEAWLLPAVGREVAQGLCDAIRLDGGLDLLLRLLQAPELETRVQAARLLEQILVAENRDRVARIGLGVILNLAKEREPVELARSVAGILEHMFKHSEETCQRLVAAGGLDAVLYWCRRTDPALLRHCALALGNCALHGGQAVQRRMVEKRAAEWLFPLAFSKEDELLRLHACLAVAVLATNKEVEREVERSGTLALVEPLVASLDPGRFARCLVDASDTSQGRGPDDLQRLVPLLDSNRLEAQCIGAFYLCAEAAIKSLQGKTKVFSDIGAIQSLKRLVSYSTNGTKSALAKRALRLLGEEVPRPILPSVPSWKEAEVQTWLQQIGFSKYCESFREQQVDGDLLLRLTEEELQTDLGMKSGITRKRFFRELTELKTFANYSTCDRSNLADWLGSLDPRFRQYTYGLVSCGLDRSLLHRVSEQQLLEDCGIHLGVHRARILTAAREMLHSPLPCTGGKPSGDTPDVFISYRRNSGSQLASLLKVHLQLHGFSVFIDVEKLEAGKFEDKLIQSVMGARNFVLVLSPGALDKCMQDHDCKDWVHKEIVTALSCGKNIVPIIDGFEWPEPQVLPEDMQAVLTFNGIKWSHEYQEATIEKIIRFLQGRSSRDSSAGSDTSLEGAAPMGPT

[4] = liver-stage malaria parasite growth inhibition, primary screen, cell-based, HepG2, luciferase luminescence, HepG2 viability (AID 624349; in the data active = parasite load remaining mostly below about 12%, no sharp cut-off; inactive = mostly above about 10%;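 note: 100% = mean of DMSO negative control wells on the same plate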); settings: P. berghei liver stage in HepG2, luciferase luminescence, concentration not given here; parasite load remaining: stronger effect = lower value; viability: measured here: HepG2 viability without parasites
[5] = biological target: Mitogen-activated protein kinase 7 (Homo sapiens) (UniProt Q13164); experiment: ERK5 transactivation activators in reporter cells, primary screen, cell-based, HTS (AID 1508626;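 active = luciferase signal above three times the same-plate solvent-only control wells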;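 note: luciferase driven by Gal4-ERK5 fusion binding five Gal4 sites before minimal TATA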); settings: HeLa Gal4-ERK5 transactivation, 18 h, at 5 µM, stronger effect = higher value
Sequence of Mitogen-activated protein kinase 7 (Homo sapiens) (Q13164 whole entry, looked up, the tested form may be a part): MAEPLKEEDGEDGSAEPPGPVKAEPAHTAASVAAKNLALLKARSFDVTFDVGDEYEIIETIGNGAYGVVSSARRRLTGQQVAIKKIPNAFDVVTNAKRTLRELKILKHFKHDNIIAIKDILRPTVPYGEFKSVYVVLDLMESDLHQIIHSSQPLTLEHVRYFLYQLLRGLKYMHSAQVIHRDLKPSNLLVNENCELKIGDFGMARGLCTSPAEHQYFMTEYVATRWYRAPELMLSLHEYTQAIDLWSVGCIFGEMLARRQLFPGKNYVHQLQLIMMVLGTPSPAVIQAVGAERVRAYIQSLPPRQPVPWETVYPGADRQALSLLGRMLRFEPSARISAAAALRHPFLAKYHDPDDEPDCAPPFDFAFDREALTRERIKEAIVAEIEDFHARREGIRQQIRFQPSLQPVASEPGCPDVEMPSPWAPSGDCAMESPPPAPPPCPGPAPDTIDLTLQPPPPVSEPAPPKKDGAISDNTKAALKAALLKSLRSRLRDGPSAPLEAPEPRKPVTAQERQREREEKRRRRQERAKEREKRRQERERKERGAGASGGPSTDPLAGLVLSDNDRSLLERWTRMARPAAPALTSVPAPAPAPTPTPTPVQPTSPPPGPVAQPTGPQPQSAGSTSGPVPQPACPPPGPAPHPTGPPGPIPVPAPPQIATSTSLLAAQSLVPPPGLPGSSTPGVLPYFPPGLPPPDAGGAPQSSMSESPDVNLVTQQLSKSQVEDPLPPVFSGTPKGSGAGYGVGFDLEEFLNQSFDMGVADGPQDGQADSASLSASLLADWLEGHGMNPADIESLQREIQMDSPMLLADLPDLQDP

[6] = viability rescue of complex I mutant cybrids, primary screen, cell-based, galactose medium, ATP luminescence (AID 1645843;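 active = z-score of at least 1.8 in each of two replicates, scored against plate mean and spread of sample wells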;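 note: positive z means more ATP and so rescue of galactose-driven cybrid death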); settings: complex I mutant cybrid cells, 72 h, stronger effect = higher value
[7] = stronger effect = lower value, cell number ratio, induced over uninduced
[8] = measured here: relative caspase fold change +Dox/-Dox
[9] = measured here: total cells with miR-34 induction, stronger effect = lower value
[10] = measured here: total cells without miR-34 induction
[11] = MELAS cybrid survival, CellTiter-Glo 48 h, stronger effect = higher value
[12] = Rieske KO mouse fibroblast survival, CellTiter-Glo 72 h

SMILES | fold change [1, 7] | fold change [1, 8] | cell count [1, 9] | cell count [1, 10] | z-score [2, 11] | z-score [2, 12] | remaining NAD [3] | parasite load remaining [4] | viability [4] | luciferase signal [5] | z-score [6]
Cc1c(OCC(F)(F)F)ccnc1C[S@@](=O)c1nc2ccccc2[nH]1 | 0.977 (inactive) | 1.03 | 7200 | 7370 | -0.079 (inactive) | -0.121 | 53 nM (active) |  |  |  | 
CO[C@H]1C[C@H](O[C@H]2[C@H](C)[C@@H](O[C@@H]3O[C@H](C)C[C@H](N(C)C)[C@H]3OC(C)=O)[C@@H](C)C[C@@]3(CO3)C(=O)[C@H](C)[C@@H](OC(C)=O)[C@@H](C)[C@@H](C)OC(=O)[C@@H]2C)O[C@@H](C)[C@@H]1OC(C)=O | 0.951 (inactive) and 0.962 (inactive) | 1.2 and 1.02 | 9570 and 9780 | 10100 and 10200 | 0.411 (inactive) and -0.389 (inactive) | -0.0819 and -0.533 |  | 27.9% (inactive) and 46.8% (inactive) | 46.5% and 147% | 232 AU (inactive) | 0.095 (inactive)
Cc1cc(C)nc(-c2cnn(CC(=O)Nc3cnn(C)n3)c2)n1 | 0.881 (inactive) | 1.67 | 8470 | 9620 | 0.0131 (inactive) | -0.562 |  |  |  |  | -0.525 (inactive)
